A selection: hits, their analogues and other compounds. The true share with any hit is near 1.6%.
KCNQ2 inh = rat KCNQ2 potassium channel inhibitors, primary screen, cell-based, CHO-K1, FluxOR thallium flux, B-score; Potassium voltage-gated channel subfamily KQT member 2 (Rattus norvegicus), O88943; 20 min; hits give low values; B-score at 10 µM; 310,000 compounds, 1.1% hits;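 active = fluorescence ratio B-score at most minus 3 library SDs, with starting brightness B-score within 2 library SDs, cut at about -5.5 in these data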
Target sequence (O88943 whole entry, looked up): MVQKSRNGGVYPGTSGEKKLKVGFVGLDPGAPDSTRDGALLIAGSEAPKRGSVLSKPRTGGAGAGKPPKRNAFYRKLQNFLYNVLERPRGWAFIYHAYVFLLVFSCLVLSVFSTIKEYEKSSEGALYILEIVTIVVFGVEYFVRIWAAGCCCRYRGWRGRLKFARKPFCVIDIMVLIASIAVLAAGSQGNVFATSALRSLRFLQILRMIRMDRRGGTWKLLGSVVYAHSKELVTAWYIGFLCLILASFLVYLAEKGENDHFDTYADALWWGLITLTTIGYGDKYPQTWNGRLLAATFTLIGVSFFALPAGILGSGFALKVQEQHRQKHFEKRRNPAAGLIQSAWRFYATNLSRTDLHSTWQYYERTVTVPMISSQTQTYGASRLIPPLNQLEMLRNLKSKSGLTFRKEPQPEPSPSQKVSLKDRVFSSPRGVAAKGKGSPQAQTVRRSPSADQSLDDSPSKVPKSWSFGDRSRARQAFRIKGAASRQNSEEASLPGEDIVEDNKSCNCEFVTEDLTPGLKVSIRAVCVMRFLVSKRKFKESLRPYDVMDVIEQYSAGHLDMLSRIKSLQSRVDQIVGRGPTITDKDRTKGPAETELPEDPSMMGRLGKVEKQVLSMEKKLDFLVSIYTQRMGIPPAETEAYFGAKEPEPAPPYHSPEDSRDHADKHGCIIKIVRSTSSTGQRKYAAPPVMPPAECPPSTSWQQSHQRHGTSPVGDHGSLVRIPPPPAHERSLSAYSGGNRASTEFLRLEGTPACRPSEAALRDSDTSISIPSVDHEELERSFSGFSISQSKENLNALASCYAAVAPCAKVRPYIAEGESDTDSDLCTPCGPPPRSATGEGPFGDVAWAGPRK
KCNQ2 enhance = potentiators of rat KCNQ2 potassium channel | Potassium voltage-gated channel subfamily KQT member 2 (Rattus norvegicus), O88943 | CHO-K1 KCNQ2, FluxOR thallium flux fluorescence; hits give high values | B-score at 10 µM | 310,000 compounds, 0.54% hits;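 active = fluorescence ratio B-score at least 3 SD of library B-scores, with initial fluorescence B-score within 3 of them, cut at about 5.3 in these data; same plate scores as AID 2156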;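 also: B-score of peak minus minimum over baseline fluorescence ratio after K+ and Tl+ stimulus; positive B-score means potentiation of KCNQ2 with more thallium influx and brighter signal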
Numbers without * were called inactive; i = inactive; . = not tested or not shown.

SMILES | KCNQ2 inh | KCNQ2 enhance
CC1CC(C)(C)N(C(=O)CSc2ccc(-c3ccc(F)cc3)nn2)c2ccccc21 (configuration not stated) | -5.67* | -5.67
CCCCC(=O)Nc1ccc(NCc2ccc(C)s2)cc1 | i | 30.1*
O=C(Cc1ccsc1)NNC(=O)c1cccc(Cl)c1 | i | 0.53
Cc1noc(C)c1COC(=O)Cc1ccc(Br)cc1 | i | 0.19
O=C(/C=C/c1ccco1)NC(=S)Nc1cc(C(F)(F)F)ccc1N1CCOCC1 | -7.27* | -7.27
CCC1(CC)C(=O)C2=C3C1[C@H](C(=O)OC)CC(C(=O)OC)C[C@H]3n1c(=O)n(C)c(=O)n1[C@H]2C (some centres not stated) | -7.48* | -7.48
O=S(=O)(/N=C(/Nc1cccc2ccccc12)c1ccc(F)cc1)c1ccccc1 | i | .
CCOc1ccc2nc(SCC(=O)N3CCCc4ccccc43)sc2c1 | i | .
CC(=O)N1C(C(=O)O)Cc2c([nH]c3ccccc23)C1(C)C (configuration not stated) | i | 7.28*
COc1cc(/C=C/C(=O)OCC(=O)NCc2ccco2)ccc1O | i | .
O=C(CN1CCC(NC(=O)Nc2ccc(F)cc2)CC1)Nc1ccccc1[N+](=O)[O-] | i | 0.11
CCC(C)(C)NC(=O)c1ccccc1Oc1ccccc1 | i | .
COc1ccc(CNC(=O)CN2C(=O)CC(c3ccccc3)=Nc3ccccc32)cc1 | i | .
O=C(NC(=S)N1CCc2ccccc21)C1CCC1 | i | 0.25
O=C(Oc1cccnc1)c1ccco1 | i | .
COc1cccc(CN2CC(C(=O)NCCN3CCOC3=O)CCC2=O)c1 (configuration not stated) | i | 0.05
CSc1ccc(CNC(=O)C(C)n2nc(C)c3c(C)n(-c4ccccc4)nc3c2=O)cc1 (configuration not stated) | i | 0.89
Cc1ccc2nc(-c3cccc(Br)c3)cc(C(=O)NC3=NCCS3)c2c1 | -7.28* | -7.28
C=C(C)c1cccc(C(C)(C)NC(=O)Nc2nnc(C(C)C)s2)c1 | -7.84* | -7.84
C=CCn1c(SCc2ccc(C(=O)OC)cc2)nnc1-c1sc(N)nc1C | i | 0.11
CCc1nnc(NC(=O)CCC(=O)N2CCC(Cc3ccccc3)CC2)s1 | i | 2.28
CN(C)c1ccnc(NCc2ccccc2)c1C#N | i | 0.98
O=C(COc1ccccc1)NCC(=O)N/N=C/c1ccc(Br)cc1 | i | 1.73
CCOc1ccc(N2C(=O)CC(NC3CCN(C(=O)c4ccc(F)cc4)CC3)C2=O)cc1 (configuration not stated) | i | .
O=C(CCCOc1cccc(Br)c1)NCCOc1ccccc1 | i | .
SMILES | KCNQ2 inh | KCNQ2 enhance
CCN(Cc1ccc(OC)c(COC)c1)CC1CCCN(CCc2cccc(OC)c2)C1 (configuration not stated) | i | 0.77
CC(c1ccco1)N(C(=O)c1ccccc1F)c1ccccn1 (configuration not stated) | i | 0.26
COc1ccc(C(=O)N2CCN(C)C(=O)[C@@H]2C)cc1OC1CCN(C(C)C)CC1 | i | 0.12
CCOc1ccc(/C=C2/SC(=O)NC2=S)cc1 | i | 25.8*
CN1CCN(C2Cc3cc(F)ccc3Sc3ccc(Cl)cc32)CC1 (configuration not stated) | i | .
Cc1nnnn1/C(=C\c1ccccc1)C(=O)OCC(=O)NC1CCCCC1 | -5.97* | -5.97
CCn1c(=O)c([N+](=O)[O-])c(NCCN(C)C)c2ccccc21 | i | .
CC12CCC(=O)N1C(C(=O)Nc1ccc(Cl)c(Cl)c1)CS2 (configuration not stated) | i | .
C=C1SC(=Nc2c(C)cccc2Cl)N(C(=O)c2sc3ccccc3c2Cl)C12CCCCC2 | i | .
COc1ccc(C)cc1NC(=O)C(Sc1nnc(-c2ccncc2)n1-c1ccc(Cl)cc1)c1ccccc1 (configuration not stated) | -7.93* | -7.93
CSc1ccccc1OCc1cc(C(=O)N(C)C2CCCc3ccccc32)no1 (configuration not stated) | i | .
CC(C)(C)C(=O)c1no[n+]([O-])c1/C(=N/O)C(C)(C)C | -6.97* | -6.97
Cc1ccc(S(=O)(=O)N2CCOC23CCN(C(=O)C(=O)NCCC(C)C)CC3)cc1 | i | 0.02
O=C(Cc1ccccc1)Nc1nc(-c2cccc([N+](=O)[O-])c2)cs1 | i | 1.4
O=C(NNc1nc(N2CCOCC2)nc(N2CCOCC2)n1)Nc1ccc(Cl)cc1 | i | .
COc1cc(NC(=S)NCc2cccnc2)cc(OC)c1 | -7.41* | -7.41
Cc1cccc(-c2nc(CS(=O)CC(=O)NC3CCCC(C)C3C)c(C)o2)c1 (configuration not stated) | i | 1.75
S=c1[nH]nc(-c2cc(-c3ccccn3)nc3ccccc23)o1 | i | 0.83
